The target of assay [1] is Myc proto-oncogene protein (Homo sapiens) (UniProt P01106). Nature of the assay: ATG_Myc_CIS: Attagene CIS-FACTORIAL HepG2 Assay for human Myelocytomatosis (Myc) Proto-Oncogene Transcription Factor (AID 2282990). The conditions noted are these: HepG2, Attagene cis-reporter transcription factor activity; actives raise or lower the signal. In a few lines: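 HepG2 cells transiently transfected with multiple cis-promoter-driven reporter transcription units, so endogenous TF activity is read. After 24 h compound exposure, reporter mRNA was quantified by RT-PCR, 6-FAM labelling, HpaI digestion and capillary electrophoresis; bidirectional fit versus DMSO.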
Myc proto-oncogene protein (Homo sapiens), sequence (P01106 whole entry, looked up): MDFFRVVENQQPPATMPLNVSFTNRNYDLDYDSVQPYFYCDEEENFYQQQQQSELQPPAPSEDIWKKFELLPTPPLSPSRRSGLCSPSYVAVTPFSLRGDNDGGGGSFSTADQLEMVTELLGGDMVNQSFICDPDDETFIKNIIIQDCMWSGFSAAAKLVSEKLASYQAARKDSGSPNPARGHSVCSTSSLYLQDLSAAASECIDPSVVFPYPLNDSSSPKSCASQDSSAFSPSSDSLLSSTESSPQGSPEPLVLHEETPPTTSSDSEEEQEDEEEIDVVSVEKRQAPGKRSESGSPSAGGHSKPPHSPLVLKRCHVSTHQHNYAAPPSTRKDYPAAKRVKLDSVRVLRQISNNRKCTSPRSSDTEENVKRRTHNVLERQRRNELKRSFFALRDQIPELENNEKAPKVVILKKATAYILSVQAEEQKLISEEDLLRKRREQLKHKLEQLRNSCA

Assay [2] in a line: ATG_NF_kB_CIS: Attagene CIS-FACTORIAL HepG2 Assay for human Nuclear Factor Kappa B (NF-kB) (AID 2282991). The following applies: HepG2 Attagene cis-factorial NF-kB reporter mRNA; actives raise or lower the signal. The essentials: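 Transient MRTU transfection of human HepG2 liver cells → 24 h chemical exposure → total RNA, oligo(dT) RT → PCR, 6-FAM primer extension, HpaI digest 2 h 37 C → CE fragment analysis. Bidirectional fitting, DMSO negative control.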

Assay [3] can be described thus: ATG_NRF2_ARE_CIS: Attagene CIS-FACTORIAL HepG2 Assay for human Nuclear Factor Erythroid 2 Related Factor 2 (NFR2) response to Antioxidant Response Elements (ARE) (AID 2282992).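 As to AC50: reporter mRNA level measured by RT-PCR and capillary electrophoresis fluorescence.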 The following applies: HepG2 Attagene ARE/NRF2 reporter, transcription factor activity; actives raise or lower the signal. In a few lines: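 HepG2 cells transiently transfected with multiplexed cis-element reporter constructs, 24 h after chemical dosing; reporter mRNA quantified by RT-PCR, fluorescent primer extension, HpaI digestion and capillary electrophoresis. Bidirectional fit relative to DMSO.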

Assay [4] is described as follows: ATG_Oct_MLP_CIS: Attagene CIS-FACTORIAL HepG2 Assay for human Octamer-Binding Transcription Factor (Oct) (AID 2282993). The following applies: HepG2 Attagene cis-factorial Oct reporter, mRNA; actives raise or lower the signal. The essentials: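 Readout is reporter transcript level from RT-PCR with fluorescent primer extension and capillary electrophoresis, fitted in both directions against DMSO. Transfected HepG2 reporter units report endogenous factor activity after 24 h dosing.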

Assay [5] addresses Cellular tumor antigen p53 (Homo sapiens) (UniProt P04637). The assay can be described thus: ATG_p53_CIS: Attagene CIS-FACTORIAL HepG2 Assay for human p53 Transcription Factor (AID 2282994). The conditions noted are these: HepG2 p53 cis-element reporter, Attagene mRNA; actives raise or lower the signal. In a few lines: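 HepG2 cells transiently transfected with cis-regulated multiple reporter transcription units, dosed 24 h. Reporter mRNA measured by RT-PCR, 6-FAM primer extension, HpaI digestion and capillary electrophoresis; bidirectional fit relative to DMSO.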

A short description of assay [6]: BSK_3C_TissueFactor: BioMAP Diversity Plus: 3C Assay for Tissue Factor Biomarker Activity (AID 2282997). The conditions noted are these: BioMAP 3C HUVEC, tissue factor biomarker readout; actives raise or lower the signal. In a few lines: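 Human vascular primary cells (umbilical vein endothelium) received test chemical; Tissue Factor was determined by ELISA at 24 h, and both gain and loss of signal versus DMSO were fitted.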

Assay [7] in a line: BSK_3C_VCAM1: BioMAP Diversity Plus: 3C Assay for Vascular cell adhesion molecule 1 (VCAM1) Biomarker Activity (AID 2282999). The following applies: BioMAP 3C HUVEC, VCAM1 ELISA, cytokine-stimulated; actives raise or lower the signal. The essentials: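 Human umbilical vein endothelial cells were dosed with compound for 24 h, after which cell-surface VCAM-1 was quantified by ELISA. Bidirectional curve fitting used DMSO as negative control and activity baseline.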

A short description of assay [8]: BSK_4H_Eotaxin3: BioMAP Diversity Plus: 4H Assay for Eotaxin 3 Biomarker Activity (AID 2283000).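 As to outcome: CCL26 protein level quantified by ELISA in parallel with SRB cytotoxicity check.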 The following applies: primary human endothelial cells (HUVEC); actives raise or lower the signal. In a few lines:
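Readout is Eotaxin-3 (CCL26) level by ELISA in primary human umbilical vein endothelial cells harvested 24 h after chemical exposure; activity fitted in both directions against DMSO control.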

Assay [9] has as its target human Peroxisome Proliferator-activated Receptor alpha (PPARa), PPARA (gene 5465) (UniProt Q07869). Nature of the assay: ATG_PPARa_TRANS: Attagene TRANS-FACTORIAL HepG2 Assay for human Peroxisome Proliferator-activated Receptor alpha (PPARa) (AID 2283001; active = hit-call score of the fitted dose curve at least 0.9, where 1 is the maximum). The essentials:
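HepG2 cells transiently transfected with multiplexed GAL4-UAS reporter units and chimeric NR-Gal4 constructs were dosed for 24 h. Reporter mRNA was measured by RT-PCR with fluorescent labelling and capillary electrophoresis; gain of signal fitted against DMSO.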

In assay [10] the target is human Peroxisome Proliferator-activated Receptor delta (PPARd), PPARD (gene 5467) (UniProt Q03181). Nature of the assay: ATG_PPARd_TRANS: Attagene TRANS-FACTORIAL HepG2 Assay for human Peroxisome Proliferator-activated Receptor delta (PPARd) (AID 2283002; active = hit-call score of the fitted dose curve at least 0.9, where 1 is the maximum). In a few lines: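 HepG2 cells transiently transfected with multiplexed GAL4-UAS reporter units and exogenous chimeric NR-Gal4 proteins; 24 h compound exposure. Reporter mRNA measured by RT-PCR, 6-FAM labelling, HpaI digestion and capillary electrophoresis; gain of signal versus DMSO.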
human Peroxisome Proliferator-activated Receptor delta (PPARd), PPARD (gene 5467), sequence (Q03181 whole entry, looked up, the tested form may be a part): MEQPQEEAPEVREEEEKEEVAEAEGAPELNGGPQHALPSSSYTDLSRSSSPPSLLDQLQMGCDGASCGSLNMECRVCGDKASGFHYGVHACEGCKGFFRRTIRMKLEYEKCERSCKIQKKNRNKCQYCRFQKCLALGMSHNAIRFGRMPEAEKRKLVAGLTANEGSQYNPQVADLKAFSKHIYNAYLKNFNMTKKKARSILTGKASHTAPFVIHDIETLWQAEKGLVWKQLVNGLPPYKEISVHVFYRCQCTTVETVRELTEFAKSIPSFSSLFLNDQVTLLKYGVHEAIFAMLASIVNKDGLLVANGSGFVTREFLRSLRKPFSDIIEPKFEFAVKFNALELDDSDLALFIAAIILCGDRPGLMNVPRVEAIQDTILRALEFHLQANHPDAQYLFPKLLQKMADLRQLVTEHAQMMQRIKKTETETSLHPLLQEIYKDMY

Read-out in assay [11]: Intercellular Adhesion Molecule 1 (ICAM1), ICAM1 (gene 3383)
Nature of the assay: BSK_3C_ICAM1: BioMAP Diversity Plus: 3C Assay for Intercellular Adhesion Molecule 1 (ICAM1) Biomarker Activity (AID 2283003). The conditions noted are these: primary human endothelial cells (HUVEC); actives raise or lower the signal. The essentials:
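Human vascular endothelial primary cells, 3C conditions, 24 h treatment. ICAM-1 by ELISA.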

The nature of assay [12]: BSK_3C_Proliferation: Cell Proliferation Assessment in the BioMAP Diversity Plus: 3C Assay (AID 2283006).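 As to AC50: potency may reflect either rise or fall in cell number versus DMSO.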 The conditions noted are these: primary human endothelial cells (HUVEC). The essentials:
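Proliferation of human vascular endothelial primary cells after 48 h dosing, quantified as SRB-stained protein at 560 nm relative to DMSO.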

Assay [13] deals with Peroxisome proliferator-activated receptor gamma (Homo sapiens) (UniProt P37231). Nature of the assay: ATG_PPARg_TRANS: Attagene TRANS-FACTORIAL HepG2 Assay for human Peroxisome Proliferator-activated Receptor-gamma (PPARg) (AID 2283007; active = hit-call score of the fitted dose curve at least 0.9, where 1 is the maximum). In a few lines: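 Transient transfection of HepG2 with GAL4-UAS-driven reporter units; chemical dosing 24 h; total RNA → oligo(dT) RT → PCR with reporter primers → 6-FAM primer extension → HpaI digest 2 h 37 C → capillary electrophoresis. Positive direction vs DMSO.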
Peroxisome proliferator-activated receptor gamma (Homo sapiens), sequence (P37231 whole entry, looked up, the tested form may be a part): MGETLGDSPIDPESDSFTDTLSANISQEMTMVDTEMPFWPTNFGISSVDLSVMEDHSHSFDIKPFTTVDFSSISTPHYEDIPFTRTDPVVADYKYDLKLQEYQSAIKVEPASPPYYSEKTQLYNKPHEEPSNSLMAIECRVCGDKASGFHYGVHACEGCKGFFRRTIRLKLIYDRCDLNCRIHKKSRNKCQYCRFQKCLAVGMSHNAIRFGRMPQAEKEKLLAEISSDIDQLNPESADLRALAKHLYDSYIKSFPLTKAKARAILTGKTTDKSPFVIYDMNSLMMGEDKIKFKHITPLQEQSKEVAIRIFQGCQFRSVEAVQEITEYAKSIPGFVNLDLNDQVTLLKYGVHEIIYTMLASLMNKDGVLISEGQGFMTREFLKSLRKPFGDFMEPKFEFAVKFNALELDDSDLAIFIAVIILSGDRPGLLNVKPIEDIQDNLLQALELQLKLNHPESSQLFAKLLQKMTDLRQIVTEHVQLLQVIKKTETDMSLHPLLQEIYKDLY

Assay [14] deals with Nuclear receptor subfamily 1 group I member 2 (Homo sapiens) (UniProt O75469). The assay can be described thus: ATG_PXR_TRANS: Attagene TRANS-FACTORIAL HepG2 Assay for human Pregnane X Receptor (PXR) (AID 2283008; active = hit-call score of the fitted dose curve at least 0.9, where 1 is the maximum). In a few lines: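 HepG2 cells transiently transfected with GAL4-UAS reporter units and PXR-Gal4 chimera, exposed 24 h. Reporter mRNA quantified by RT-PCR, fluorescent labelling, HpaI digestion and capillary electrophoresis; gain of signal vs DMSO.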
Nuclear receptor subfamily 1 group I member 2 (Homo sapiens), sequence (O75469 whole entry, looked up, the tested form may be a part): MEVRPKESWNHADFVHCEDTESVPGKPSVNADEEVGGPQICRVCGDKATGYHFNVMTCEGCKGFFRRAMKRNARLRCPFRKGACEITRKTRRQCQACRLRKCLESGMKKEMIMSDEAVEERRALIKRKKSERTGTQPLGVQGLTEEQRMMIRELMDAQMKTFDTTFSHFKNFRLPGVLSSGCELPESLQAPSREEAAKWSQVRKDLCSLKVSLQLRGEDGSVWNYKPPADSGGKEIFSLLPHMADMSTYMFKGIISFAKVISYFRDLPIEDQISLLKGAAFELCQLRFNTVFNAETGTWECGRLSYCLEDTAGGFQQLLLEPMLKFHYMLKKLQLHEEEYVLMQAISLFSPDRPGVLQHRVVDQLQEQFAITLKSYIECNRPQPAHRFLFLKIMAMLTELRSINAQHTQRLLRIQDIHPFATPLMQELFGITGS

For assay [15], the target named is human Retinoic Acid Receptor gamma (RARg), RARG (gene 5916) (UniProt P13631). Nature of the assay: ATG_RARg_TRANS: Attagene TRANS-FACTORIAL HepG2 Assay for human Retinoic Acid Receptor gamma (RARg) (AID 2283009; active = hit-call score of the fitted dose curve at least 0.9, where 1 is the maximum). The essentials: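 HepG2, RARg-GAL4 TRANS system, 24 h exposure; reporter mRNA by RT-PCR + CE fluorescence; increase over DMSO.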
human Retinoic Acid Receptor gamma (RARg), RARG (gene 5916), sequence (P13631 whole entry, looked up, the tested form may be a part): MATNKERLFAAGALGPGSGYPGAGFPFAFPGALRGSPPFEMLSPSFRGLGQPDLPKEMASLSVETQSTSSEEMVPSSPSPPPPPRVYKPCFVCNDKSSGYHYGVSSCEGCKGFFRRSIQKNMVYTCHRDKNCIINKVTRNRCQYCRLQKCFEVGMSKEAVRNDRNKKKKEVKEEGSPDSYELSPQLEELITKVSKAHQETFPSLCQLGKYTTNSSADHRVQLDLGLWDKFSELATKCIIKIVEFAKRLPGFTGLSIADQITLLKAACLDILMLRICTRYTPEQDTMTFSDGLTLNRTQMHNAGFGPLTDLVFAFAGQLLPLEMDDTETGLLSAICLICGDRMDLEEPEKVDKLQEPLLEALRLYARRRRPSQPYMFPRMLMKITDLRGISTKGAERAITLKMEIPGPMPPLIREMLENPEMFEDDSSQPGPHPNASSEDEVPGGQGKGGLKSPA
In assay [16] the target is human RAR-related Orphan Receptor beta (RORb), RORB (gene 6096) (UniProt Q92753). Nature of the assay: ATG_RORb_TRANS: Attagene TRANS-FACTORIAL HepG2 Assay for human RAR-related Orphan Receptor beta (RORb) (AID 2283010; active = hit-call score of the fitted dose curve at least 0.9, where 1 is the maximum;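 as to AC50: potency for increased reporter mRNA meaning activation of RORb-Gal4 chimera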). In a few lines:
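In this TRANS-format test, human HepG2 cells express chimeric NR-Gal4 fusion proteins driving GAL4-UAS reporters. After 24 h dosing, reporter transcripts are measured by fluorescent RT-PCR/capillary electrophoresis, with DMSO as negative control.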

In assay [17] the target is human RAR-related Orphan Receptor gamma (RORg), RORC (gene 6097) (UniProt P51449). The assay can be described thus: ATG_RORg_TRANS: Attagene TRANS-FACTORIAL HepG2 Assay for human RAR-related Orphan Receptor gamma (RORg) (AID 2283011; active = hit-call score of the fitted dose curve at least 0.9, where 1 is the maximum;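 as to AC50: potency for induction of reporter transcripts above DMSO so activators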). The essentials:
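Transient MRTU transfection of HepG2 (TRANS format, exogenous NR-Gal4 chimera). 24 h dosing. Total RNA → oligo(dT) RT → PCR → 6-FAM labelling → HpaI cut → CE. Gain vs DMSO.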

Assay [18] deals with human Retinoic Acid Receptor beta (RARb), RARB (gene 5915) (UniProt P10826). The assay can be described thus: ATG_RARb_TRANS: Attagene TRANS-FACTORIAL HepG2 Assay for human Retinoic Acid Receptor beta (AID 2283004; active = hit-call score of the fitted dose curve at least 0.9, where 1 is the maximum). The essentials:
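Readout is reporter mRNA induction: RNA reverse-transcribed, PCR-amplified, FAM-labelled, HpaI-cut and resolved by capillary electrophoresis. Transiently transfected HepG2 cells carrying exogenous NR–Gal4 chimeras were dosed for 24 h; activity fitted upward relative to DMSO.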

Assay [19] addresses Retinoic acid receptor alpha (Homo sapiens) (UniProt P10276). The assay can be described thus: ATG_RARa_TRANS: Attagene TRANS-FACTORIAL HepG2 Assay for human Retinoic Acid Receptor alpha (RARa) (AID 2283005; active = hit-call score of the fitted dose curve at least 0.9, where 1 is the maximum). The essentials: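 HepG2 cells transiently transfected with multiple reporter units expressing chimeric RARα-GAL4 fusion, with GAL4-UAS-driven reporters. After 24 h compound exposure, reporter mRNA induction quantified by RT-PCR and capillary electrophoresis with fluorescent labeling; gain-of-signal fitted relative to DMSO control.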

Values joined by “and” are separate entries in the source; they are usually repeats but may differ in a detail not shown here. Identical values can stand only once. Records with an inconclusive call do not appear. Some compounds were tested as several samples or in several runs, with calls that do not always agree. Active and inactive are the calls of the source. The calls were made as follows, unless noted: active = hit-call score of the fitted dose curve at least 0.9, where 1 is the maximum; inactive = score below 0.9.

human RAR-related Orphan Receptor gamma (RORg), RORC (gene 6097), sequence (P51449 whole entry, looked up, the tested form may be a part): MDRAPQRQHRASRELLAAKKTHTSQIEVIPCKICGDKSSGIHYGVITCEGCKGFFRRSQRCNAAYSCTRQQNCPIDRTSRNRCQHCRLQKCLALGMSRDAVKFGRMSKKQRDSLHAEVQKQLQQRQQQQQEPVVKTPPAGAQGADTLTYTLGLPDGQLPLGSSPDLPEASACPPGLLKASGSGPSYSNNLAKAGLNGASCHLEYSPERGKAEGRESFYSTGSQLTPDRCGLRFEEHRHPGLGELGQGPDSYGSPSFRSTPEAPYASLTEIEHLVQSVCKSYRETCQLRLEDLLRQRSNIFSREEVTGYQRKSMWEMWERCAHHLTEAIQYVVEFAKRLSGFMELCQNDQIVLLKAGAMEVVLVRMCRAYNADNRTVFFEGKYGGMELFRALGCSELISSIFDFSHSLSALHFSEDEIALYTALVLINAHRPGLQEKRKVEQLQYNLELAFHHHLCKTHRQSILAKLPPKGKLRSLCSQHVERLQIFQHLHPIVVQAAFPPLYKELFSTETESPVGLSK
human Peroxisome Proliferator-activated Receptor alpha (PPARa), PPARA (gene 5465), sequence (Q07869 whole entry, looked up, the tested form may be a part): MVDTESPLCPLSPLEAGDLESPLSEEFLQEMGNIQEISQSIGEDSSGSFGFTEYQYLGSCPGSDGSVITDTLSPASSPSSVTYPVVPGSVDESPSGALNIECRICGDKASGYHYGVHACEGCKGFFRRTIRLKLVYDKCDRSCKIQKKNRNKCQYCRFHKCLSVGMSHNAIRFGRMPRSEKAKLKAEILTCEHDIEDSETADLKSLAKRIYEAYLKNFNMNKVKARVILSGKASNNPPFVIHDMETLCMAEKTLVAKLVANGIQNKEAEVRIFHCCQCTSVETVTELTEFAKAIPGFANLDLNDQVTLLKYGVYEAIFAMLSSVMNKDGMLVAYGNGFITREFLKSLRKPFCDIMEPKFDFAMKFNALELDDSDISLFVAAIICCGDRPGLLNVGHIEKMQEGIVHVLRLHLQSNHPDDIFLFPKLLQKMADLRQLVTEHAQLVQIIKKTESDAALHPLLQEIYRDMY
human RAR-related Orphan Receptor beta (RORb), RORB (gene 6096), sequence (Q92753 whole entry, looked up, the tested form may be a part): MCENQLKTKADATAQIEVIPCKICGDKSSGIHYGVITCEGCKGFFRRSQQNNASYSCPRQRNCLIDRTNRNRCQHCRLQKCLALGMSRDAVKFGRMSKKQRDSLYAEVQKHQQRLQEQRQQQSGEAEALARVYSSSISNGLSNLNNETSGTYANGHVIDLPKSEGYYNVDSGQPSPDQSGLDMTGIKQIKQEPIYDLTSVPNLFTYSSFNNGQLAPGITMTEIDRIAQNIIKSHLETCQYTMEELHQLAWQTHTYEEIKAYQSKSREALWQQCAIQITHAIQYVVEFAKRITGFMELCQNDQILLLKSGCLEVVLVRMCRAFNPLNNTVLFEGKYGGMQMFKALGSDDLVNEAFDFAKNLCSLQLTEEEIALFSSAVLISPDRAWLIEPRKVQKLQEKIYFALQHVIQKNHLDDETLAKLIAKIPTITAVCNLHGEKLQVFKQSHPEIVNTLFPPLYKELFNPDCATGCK
Cellular tumor antigen p53 (Homo sapiens), sequence (P04637 whole entry, looked up): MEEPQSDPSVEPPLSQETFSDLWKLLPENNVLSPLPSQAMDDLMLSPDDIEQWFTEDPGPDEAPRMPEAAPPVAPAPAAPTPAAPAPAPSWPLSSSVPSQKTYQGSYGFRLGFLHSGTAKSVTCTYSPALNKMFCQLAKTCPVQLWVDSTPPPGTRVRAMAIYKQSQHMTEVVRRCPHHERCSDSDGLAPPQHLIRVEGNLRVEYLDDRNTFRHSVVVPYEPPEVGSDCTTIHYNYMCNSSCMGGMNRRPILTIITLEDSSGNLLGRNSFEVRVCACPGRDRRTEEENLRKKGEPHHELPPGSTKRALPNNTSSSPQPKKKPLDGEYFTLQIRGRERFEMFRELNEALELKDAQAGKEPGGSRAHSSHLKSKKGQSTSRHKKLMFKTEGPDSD
human Retinoic Acid Receptor beta (RARb), RARB (gene 5915), sequence (P10826 whole entry, looked up, the tested form may be a part): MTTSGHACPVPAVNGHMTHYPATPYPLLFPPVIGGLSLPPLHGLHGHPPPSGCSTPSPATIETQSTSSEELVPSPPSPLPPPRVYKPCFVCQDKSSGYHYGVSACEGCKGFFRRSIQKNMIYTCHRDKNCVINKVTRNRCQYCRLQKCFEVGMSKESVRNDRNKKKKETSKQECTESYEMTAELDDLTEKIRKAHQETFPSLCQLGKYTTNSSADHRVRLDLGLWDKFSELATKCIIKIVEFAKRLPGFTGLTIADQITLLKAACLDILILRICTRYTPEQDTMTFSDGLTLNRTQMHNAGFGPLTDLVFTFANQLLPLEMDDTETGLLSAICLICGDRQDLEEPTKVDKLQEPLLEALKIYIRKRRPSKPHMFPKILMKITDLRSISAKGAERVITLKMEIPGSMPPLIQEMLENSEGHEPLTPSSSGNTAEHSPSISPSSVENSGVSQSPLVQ

For `C#C[C@]1(O)CC[C@H]2[C@@H]3CCC4=CC(=O)CC[C@@H]4[C@H]3CC[C@@]21CC`, the result in assay [1], in assay [2], in [3], in [4], in [5] and in assay [6] was inactive. Further, the result in [7], in [8], in [9], in assay [10], in assay [11] and in assay [13] was inactive. Further, in assay [14], the call was inactive. The AC50 in [3] is 52.1 µM (active); in assay [12], 16 µM (active); in assay [14], 9.53 µM (active).
With `N#CSCSc1nc2ccccc2s1`, the outcome in assay [1], in [2], in [3], in assay [4], in [9] and in assay [10] was inactive. Besides, the outcome in assay [13], in [14], in assay [15], in assay [16] and in assay [17] was inactive. The concentration at half-maximal activity (AC50) in [2] is 3.07 µM (active); in [3] it was 2.89 µM (active); in assay [4], 14.5 µM (active); in assay [6], 3.33 µM (active) and 5.66 µM (active); in [7] it was 6.63 µM (active) and 10.3 µM (active); in [8], 2.64 µM (active) and 9.47 µM (active). Besides, the AC50 in assay [11] was 6.48 µM (active) and 15.4 µM (active); in assay [12], 824 nM (active) and 2.52 µM (active); in assay [13], 23.1 µM (active); in assay [16], 12.3 µM (active); in assay [17], 11.9 µM (active).
With `CCCCOC(=O)C(C)Oc1ccc(Oc2ccc(C(F)(F)F)cn2)cc1` (stereo not given), the result in assay [1], in assay [2], in assay [3], in assay [4], in assay [5] and in [7] was inactive. Also, the outcome in assay [8], in assay [9], in assay [10], in [11], in assay [18] and in [12] was inactive. Besides, the call in assay [13], in [14], in assay [16] and in [17] was inactive.
Consider `CCCCOC(=O)[C@@H](C)Oc1ccc(Oc2ccc(C(F)(F)F)cn2)cc1`, for which the outcome in assay [1], in assay [2], in assay [3], in assay [4], in [5] and in assay [7] was inactive. For the same compound, the outcome in assay [8], in assay [9], in assay [11], in assay [18], in assay [19] and in assay [12] was inactive. Also, the result in [13], in assay [14], in assay [15] and in [16] was inactive.

These data come from PubChem BioAssay (EPA / NIEHS).
